Experimental data published in PubChem BioAssay AID651599 (National Center for Advancing Translational Sciences (NCATS), 2012).
Results filed as inconclusive are left out. The source made the active and inactive calls. Calls follow the shape of the dose curve; as a rule, active = well fitted inhibition curve with a large enough effect; inconclusive = small, poorly fitted or top-dose-only effect; inactive = no such curve, though single readings can be large or run the other way.

What follows are compounds tested against Tumor susceptibility gene 101 protein (Homo sapiens) (UniProt Q99816) (assay: qHTS Assay for Iinhibitors of HIV-1 Budding by Blocking the Interaction of PTAP/TSG101: Hit Validation in TR assay). Details: Tsg101 binding domain + Texas Red-labeled PTAP peptide, fluorescence polarization, 20 min; series mostly up to 57.5 µM.
Method in brief: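 Fluorescence polarization: Tsg101 binding domain (10 uM final) with Texas Red-labelled PTAP peptide (50 nM final) in HEPES pH 7.5, 0.15 M NaCl, Tween 20, EDTA, TCEP; 20 min binding at room temperature after compound addition.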
Potency is read from the fitted curve at half-maximal effect.

Chain of Tumor susceptibility gene 101 protein (Homo sapiens) (Q99816 whole entry, looked up, the tested form may be a part): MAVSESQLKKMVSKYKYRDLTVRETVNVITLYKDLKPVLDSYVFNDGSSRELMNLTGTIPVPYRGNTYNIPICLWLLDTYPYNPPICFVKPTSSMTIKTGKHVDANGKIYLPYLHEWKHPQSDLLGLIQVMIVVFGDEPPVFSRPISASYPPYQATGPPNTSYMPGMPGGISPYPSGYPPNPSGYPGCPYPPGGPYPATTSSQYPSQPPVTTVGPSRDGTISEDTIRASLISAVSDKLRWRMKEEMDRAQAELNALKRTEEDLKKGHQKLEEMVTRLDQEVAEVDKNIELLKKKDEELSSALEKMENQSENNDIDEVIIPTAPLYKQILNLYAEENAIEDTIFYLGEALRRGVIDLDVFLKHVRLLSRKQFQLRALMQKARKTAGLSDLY

Potency, inactive:
COc1ccc(-n2nc(C(=O)Nc3ccc(OC)c(OC)c3)c3c4ccccc4n(C)c3c2=O)cc1
COc1ccccc1N1C(=O)c2cccc3c(N(C)CCO)ccc(c23)C1=O
Cc1cccc(N2C(=O)c3cccc4c(N)ccc(c34)C2=O)c1
OCCN(CCO)c1nc(N2CCCCC2)c2nc(N(CCO)CCO)nc(N3CCCCC3)c2n1
COc1ccc2c3c(cccc13)C(=O)CC2
Cc1cc(Nc2cccc(Cl)c2C)n2ncnc2n1
CC[C@H](C)/C=C(C)/C=C/C1=CC2=CC(=O)[C@]3(C)OC(=O)[C@@H](C(C)=O)[C@@H]3C2=CO1
CCN(CC)C(=O)[C@H]1CC(CC(=O)NCc2cccc(C(F)(F)F)c2)C(=O)N2CCc3c([nH]c4ccc(OC)cc34)[C@]12C (some centres undefined)
CCNc1ccc2noc3c2c1C(=O)c1ccccc1-3
CC(C)c1cc(=O)oc2c3c4c(cc12)CCCN4CCC3
CCC(=O)Nc1ccc(NC(=O)C23CC4CC(CC(C4)C2)C3)cn1
COc1ccc2nc3ccccc3nc2c1NC(=O)c1ccc(Cl)cc1Cl
COc1ccc(NC(=O)c2cccc(-c3ccc(O)cc3)c2)cn1
CCc1ccccc1N=Cc1c(C)c(C#N)c2[nH]c3ccccc3n2c1=O
COc1cc(-c2cc(-c3ccc(N)cc3)[nH]c(=O)c2C#N)cc(OC)c1OC
CC(C)(C)c1ccc(C2C3=C(CCCC3=O)NC3=C2C(=O)c2ccccc23)cc1 (centres undefined)
Cc1cc2nc3c(=O)n(CCc4ccccc4)c(=O)[nH]c3nc2cc1N
N=c1oc2ccc3ccccc3c2cc1-c1nc(-c2ccccc2)cs1
O=C(Nc1nc2c(s1)CN(Cc1ccccc1)CC2)c1cccc(S(=O)(=O)N2CCc3ccccc32)c1
Cc1c2cc(O)c(=O)cc-2oc2cc(O)c(O)cc12
Cc1cccc2cc(/C=C3\N=C(c4ccccc4)OC3=O)c(N3CCOCC3)nc12
OC(CN1CCN(c2ccccn2)CC1)Cn1c2ccccc2c2ccccc21 (centres undefined)
O=C(NCCc1ccc(F)cc1)c1cccc2c1C(=O)c1ccc(N3CCC(Cc4ccccc4)CC3)cc1S2(=O)=O
O=C1CCCC2=C1Sc1ccc(Cl)cc1N2
O=C(OCCN1C(=O)c2cccc3c(N4CCOCC4)ccc(c23)C1=O)c1ccc(Cl)cc1Cl
CC(C)(C)c1cc[n+](-c2[nH]c(=O)sc2/C=N/NC(=O)c2ccccc2[O-])cc1
O=C(CCl)N1c2ccccc2Oc2ccc3ccccc3c21
CCCCCCCCOc1ccc(C2OC34CCCCC3C(C#N)(C#N)C2(C#N)C(=N)O4)cc1 (centres undefined)
O=[N+]([O-])c1ccc(Sc2cccc[n+]2[O-])c2nonc12
Cc1ccc(C2C=C(c3ccccc3)Nc3nc(NS(C)(=O)=O)nn32)cc1 (centres undefined)
CCCCN(C)C1=CC2=CC(=C(C#N)C#N)CCC2CC1 (centres undefined)
CCOc1ccc(Cn2c3ccc(OC)cc3c3nc4ccccc4nc32)cc1
Nc1ccc2nc(-c3ccccc3)c(-c3ccccc3)nc2c1
CCCn1nc(-c2ccccc2)c2nc3ccccc3nc21
COc1cc(C2C=C(c3cccs3)Nc3ncnn32)cc(OC)c1OC (centres undefined)
CC1CCCN(c2nc3ccccc3nc2C(C#N)S(=O)(=O)c2ccccc2)C1 (centres undefined)

Potency, active:
CCN(CC)c1ccc(/C=C/C(=O)c2ccc(Br)cc2)cc1 16.3 µM
CCN(CC)c1ccc2c(-c3ccc(S(=O)(=O)O)cc3S(=O)(=O)[O-])c3ccc(=[N+](CC)CC)cc-3oc2c1 0.13 µM
CCN1CC=C2C(C#N)=C(N)C(C#N)(C#N)C(CCc3ccccc3)C2C1 (centres undefined) 11.6 µM
